Source: PubChem BioAssay AID449762 (Southern Research Specialized Biocontainment Screening …, 2010)
The whole screen tested about 330,000 compounds, of which about 1,900 (0.58%) were called active. Inconclusive results (about 4%) are left out. The list is a sample of the results. Potency and affinity values are given separately. A number with no mark means an inactive call. Cut-off read from the data, not from the text of the source: inconclusive = inhibition above about 70% without an active follow-up result; inactive = below that.

assay: M. tuberculosis growth inhibition, HTS (AID 449762);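 note: bacterial growth assessed after seven days of incubation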; conditions: M. tuberculosis H37Rv growth inhibition, 7H9 media; at 25 µM; active compounds read high

| SMILES | inhibition |
| --- | --- |
| COc1cc(NS(=O)(=O)c2ccc(NC(=S)NC(=O)c3sc4ccccc4c3Cl)cc2)nc(OC)n1 | -0.21% |
| Cc1ccc(-c2csc(NC(=O)CN3CCC(C(N)=O)CC3)n2)cc1 | 2.15% |
| COc1ccc(C(=O)C2CCN(CC(=O)Nc3ccc(C)cc3)CC2)cc1 | 8.88% |
| Cc1ccc(-c2oc3ccccc3c(=O)c2O)cc1 | 27.6% |
| O=c1c(O)c(-c2ccc3c(c2)OCO3)oc2ccccc12 | 35.4% |
| CCOC(=O)CNC(=O)CNC(=O)c1ccc(OCC(C)C)cc1 | 22.7% |
| CCOC(=O)c1sc2c(c1C)C(c1cccs1)C1=C(CCCC1=O)N2 (centres undefined) | 11.9% |
| Cn1c(=O)c2c(nc(NCc3ccc4c(c3)OCO4)n2C)n(C)c1=O | -2.77% |
| COc1ccccc1CCNC(=O)C(=O)Nc1cc2c3c(c1)CC(=O)N3CCC2 | 57.3% |
| O=C(CSc1nnc(CNC(=O)c2ccccc2)o1)c1ccc(Cl)cc1 | 1.96% |
| O=C(O)CCSc1ccccn1 | -6.45% |
| O=C(O)CSc1ccccn1 | 2.15% |
| COC(=O)CC1C(=O)NCCN1C(=O)c1ccc([N+](=O)[O-])cc1 (centres undefined) | -0.41% |
| O=S(=O)(Nc1ccc(Cl)cn1)c1ccc(F)cc1 | -1.48% |
| COc1cc2c(cc1NC(=O)COC(=O)[C@@H](NS(=O)(=O)c1ccccc1)C(C)C)oc1ccccc12 | 6.17% |
| Clc1ccc(N2CCNCC2)nn1 | -10.1% |
| Cc1onc(-c2ccccc2Cl)c1C(=O)Nc1cccc2cccnc12 | 14.3% |
| COc1cc(NC(=O)c2c(-c3ccccc3Cl)noc2C)c2ncccc2c1 | -6.92% |
| Cn1cc(S(=O)(=O)N2CCC3(CC2)OCCO3)c(=O)n(C)c1=O | -0.14% |
| CC1=C(C(=O)OCc2ccccc2)C(c2cccc(F)c2)NC(=O)N1 (centres undefined) | -8.13% |
| Cc1cccc(-n2ncc3c2CCCC3NC(=O)C2=CC(=O)CC(C)(C)O2)c1C (centres undefined) | -0.85% |
| Cc1ccc(N(CC(=O)Nc2cc(C)cc(C)c2)S(=O)(=O)c2c(C)noc2C)cc1 | 6.89% |
| O=C(OCC(=O)C12CC3CC(CC(C3)C1)C2)c1ccccc1O | 6.66% |
| Cc1cc(C)cc(NC(=O)c2cccn2-c2ncc(C(F)(F)F)cc2Cl)c1 | 6.22% |

| SMILES | inhibition |
| --- | --- |
| CN(C)C(=O)c1cccn1-c1ncc(C(F)(F)F)cc1Cl | -4.51% |
| NC(=O)CCNC(=O)c1ccc(Cl)cc1 | -5.92% |
| Cc1ccc(NC(=O)CN2C(=O)C3CC=CCC3C2=O)cc1S(=O)(=O)N1CCOCC1 (centres undefined) | -2.53% |
| COC(=O)N/N=C(C)/C=C/c1ccccc1 | -8.99% |
| CC(/C=C/c1ccccc1)=N\NC(=S)NC(C)C | 28.1% |
| Cc1ncc(CSc2nnnn2-c2ccccc2)c(N)n1 | 1.43% |
| O=C(O)Cn1c(SCc2ccccc2)nc2ccccc21 | 2% |
| O=C(O)CCn1c(SCc2ccccc2)nc2ccccc21 | 2.64% |
| COC(=O)C1=C(c2ccc(OC)c(OC)c2)C[C@@H]2CC[C@H]1N2C(=O)NC1Cc2ccccc2C1 | -10% |
| Cc1ccc(C(=O)Nc2ccccc2NC(=O)c2ccc(C)o2)o1 | 7.31% |
| Cc1cc(C(=O)CSc2nnnn2C)c(C)n1CCc1ccc(Cl)cc1 | 4.63% |
| Cc1cc(C(=O)CSc2nnc(N)s2)c(C)n1CCc1ccc(Cl)cc1 | 9.47% |
| COc1ccc(/C=N/Nc2nc(N3CCCC3)nc(N3CCCC3)n2)cc1 | -3.33% |
| Oc1ccc(/C=N/Nc2cc(N3CCCC3)nc(N3CCCC3)n2)cc1 | 4.32% |
| CCN(CC)C(=O)CSc1nc2[nH]ncc2c(=O)[nH]1 | -0.87% |
| Cc1ccc(C)c2c1[nH]c1ccccc12 | 6.73% |
| COc1cc2[nH]c3ccccc3c2cc1C | -8.31% |
| O=c1oc(CCO)cc2ccc(Br)cc12 | 9.08% |
| COc1ccccc1NC(=O)c1c[nH]c2ccccc12 | 0.76% |
| CN1CCN(C(=O)CCN2C(=O)/C(=C/c3ccccc3Cl)SC2=S)CC1 | 49.8% |
| O=C(CCN1C(=O)/C(=C/C=C/c2ccccc2)SC1=S)Nc1ccccn1 | -4.47% |
| Cc1ccc(/C=C2\SC(=S)N(CCCC(=O)Nc3ccccn3)C2=O)cc1 | 0.58% |
| O=C(CCN1C(=O)/C(=C/c2ccccc2Cl)SC1=S)N1CCOCC1 | 69% |
| COC(=O)c1ccc(NC(=S)NC(=O)c2cccnc2)cc1 | -0.36% |

| SMILES | inhibition |
| --- | --- |
| COc1ccccc1-n1c(O)c(C=NCCN2CCNCC2)c(=O)[nH]c1=O | -7.53% |
| COC(=O)c1ccc(NC(=O)c2ccc3nccnc3c2)cc1 | -7.47% |
| CCN(CC)S(=O)(=O)c1ccc(S(=O)(=O)Nc2c(C)nn(C)c2C)cc1 | -5.92% |
| COc1ccc(-c2c(C(F)(F)F)oc3cc(OCC(=O)Nc4ccccc4C(F)(F)F)ccc3c2=O)cc1OC | 10.6% |
| CSc1nncc(-c2ccccc2)n1 | -0.45% |
| O=C(Cc1ccc(F)cc1)N1CCC(N2CCC(C(=O)N3CCOCC3)CC2)CC1 | 4.87% |
| CCCCn1nnc(NC(=O)CCC)n1 | -12.6% |
| OC(c1ccccc1)C1CN(Cc2ccccc2)CCC1(O)c1ccccc1 (centres undefined) | 2.62% |
| OC1(c2ccccc2)CCN(Cc2ccccc2)C2CCCCC21 (centres undefined) | -3.63% |
| CN1C(C(=O)NCc2ccc(OC(F)(F)F)cc2)CC2Cn3c(nc4cc5ccccc5cc43)C21 (centres undefined) | 57.5% |
| CN1C(C(=O)NCc2ccc(OC(F)(F)F)cc2)CC2Cn3c(nc4ccccc43)C21 (centres undefined) | -3.09% |
| Cc1ccc(S(=O)(=O)N[C@H](C(=O)N2CCC(C(=O)N[C@@H](CCC(N)=O)C(=O)O)CC2)C(C)C)cc1 | -8.96% |
| CN1CCN2c3ncccc3Cc3ccccc3[C@@H]2C1 | 8.88% |
| CN1CCN2c3ncccc3Cc3ccccc3C2C1 (centres undefined) | -1.61% |
| O=C(c1cc(C(=O)N2CCOCC2)c2nc3ccccc3n2c1)c1ccccc1O | 1.28% |
| COc1ccc(C(=O)CSc2nnc(CNc3ccc(C)cc3C)o2)cc1 | -7.42% |
| COc1ccc(C(=O)CSc2nnc(CNc3ccc(F)cc3)o2)cc1 | 15.6% |
| C=CCNC(=O)COC(=O)c1ccc(Sc2nncn2C)c([N+](=O)[O-])c1 | -2.55% |
| COc1ccc(CC(=O)N(Cc2ccccc2)c2ccc(C)cc2)cc1S(=O)(=O)N1CCOCC1 | 4.3% |
| CCOC(=O)CCc1cnccc1-c1cccc(OC)c1O | 4.79% |
| CCCN1C(=O)N(c2cccc(C)c2)C(C)(O)CC1(C)C (centres undefined) | 0.42% |
| O=C(c1cccc(C(F)(F)F)c1)N1CCN(C2CCCCC2)CC1 | 6.41% |
| CN(C)CC/C=C1/c2ccccc2Sc2ccc(Cl)cc21 | 39% |
| CC[N+](C)(C)CC/C=C1/c2ccccc2Sc2ccc(Cl)cc21 | -9.06% |

| SMILES | inhibition |
| --- | --- |
| CN(CCOc1ccc(-c2ccn(S(=O)(=O)c3ccc(Cl)cc3)n2)cc1)c1ccccn1 | 7.05% |
| Cc1ccc(-c2noc(CCC(=O)N3CCCc4ccccc43)n2)cc1 | 6.56% |
| CCOC(=O)c1c(NC(=O)COC(=O)Cc2n[nH]c(=O)c3ccccc23)sc(C(=O)NC)c1C | -12.1% |
| O=[N+]([O-])c1cccc(-c2nc(-c3ccccc3)c(-c3cccs3)[nH]2)c1 | 1.45% |
| O=[N+]([O-])c1cccc(-c2nc(-c3cccs3)c(-c3cccs3)[nH]2)c1 | 1.58% |
| CN(C)c1ccc(C=C2C(=O)OC(C)(C)OC2=O)cc1 | 2.97% |
| CC1=NN(c2ccccc2)C(=O)/C1=C/c1ccc[nH]1 | 1.35% |
| COc1cc2cc(Oc3ccc4ccc(=O)oc4c3)c(=O)oc2cc1O[C@@H]1O[C@H](CO)[C@@H](O)[C@H](O)[C@H]1O | -3.36% |
| c1cc2c3c(cccc3c1)NC1(CCCCC1)N2 | -8.51% |
| CC(C)(C)C1CCC2(CC1)Nc1cccc3cccc(c13)N2 | 28.8% |
| Cc1cc(C(=O)N2CCN(Cc3ccccc3)CC2)on1 | 4.33% |
| CN1C(=O)N(C)C2(c3ccccc3)Nn3c(s/c(=C/c4ccccc4F)c3=O)=NC12c1ccccc1 (centres undefined) | 1.37% |
| CCCC(C)C(=O)Nc1ccccc1C(=O)OCC (centres undefined) | -6.12% |
| COc1ccc(C2C(C#N)=C(C)NC3=C2C(=O)CC(C)(C)C3)cc1 (centres undefined) | 2.98% |
| CC1=C(C#N)C(c2cccnc2)C2=C(CC(c3ccc(Cl)cc3)CC2=O)N1 (centres undefined) | 49.6% |
| Cc1ccc(C[n+]2ccccc2)cc1 | -0.58% |
| Cc1nc2ccccn2c1P(=Nc1ccccc1)(N(C)C)N(C)C | -7.51% |
| COC(=O)[C@@H]1C[C@@]2(O)[C@@H](O)[C@@H](O)[C@@H](O)C[C@H]2N1Cc1ccc(C(F)(F)F)cc1 | -13% |
| CCOC(=O)c1ccc(-c2c(-c3ccc4c(c3)OCO4)noc2-c2ccsc2)cc1F | 7.75% |
| CCOC(=O)c1ccc(-c2c(-c3cc(OC)c(OC)c(OC)c3)noc2C)cc1F | 8.43% |
| CCCOc1ccc(N2CC(C(=O)Nc3ncccc3C)CC2=O)cc1 (centres undefined) | 25.7% |
| O=C1CCc2cc(S(=O)(=O)NC(Cc3ccccc3)C(=O)NCCC3=CCCCC3)ccc2N1 (centres undefined) | -6.41% |
